Assay outcomes (PubChem)
A selection: hits, their analogues and other compounds. The true share with any hit is near 2.6%.
697 NFkB inh: inhibitors of the PMA/ionomycin-induced NF-kB reporter in 697 B cells. inhibition, % at 4 µM. hit rate 0.33% among 330,000. 697 B-cell NF-kB luciferase reporter, 16 h. AID 435022; in the data active = inhibition above about 35%
Cardio protect: protects H9c2 cardiomyocytes from peroxide injury; H2O2 injury protection, ATPLite, 2 h; protection from H2O2 cell death, % at 20 µM; hit rate 0.63% among 360,000; AID 588492;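 active = compounds giving at least 50% protection of heart cells from peroxide-induced death in the single-dose screen, raw or plate-pattern-corrected value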;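 note: 0% = DMSO wells with peroxide and 100% = DMSO wells without peroxide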
H9c2 TAG inh: inhibitors of triacylglycerol accumulation | inhibition, % at 12.5 µM | AID 651582 | H9c2 cells, Nile Red lipid (TAG) fluorescence; cells loaded with 200 µM oleic acid | hit rate 0.66% among 230,000;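 active = pattern-corrected inhibition of lipid staining of at least 50% with the nuclear-stain viability signal not falling by more than 50%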;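 note: 0% = DMSO wells and 100% = triacsin C control wells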
NR2F2 inh: inhibitors of human COUP-TFII (NR2F2); AID 686940; hit rate 0.7% among 370,000; HEK293T NGFI-A luciferase reporter, luminescence; inhibition, % at 8.6 µM; P24468;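 active = inhibition above a per-plate cutoff, mean inhibition of test wells between control levels plus 3 SD, cut at about 38% in these data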;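 note: cells cotransfected with COUP-TFII expression vector driving the NGFI-A reporter; 0% = median of COUP-TF2 test wells and 100% = reporter-only cells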
Target sequence (P24468 whole entry, looked up): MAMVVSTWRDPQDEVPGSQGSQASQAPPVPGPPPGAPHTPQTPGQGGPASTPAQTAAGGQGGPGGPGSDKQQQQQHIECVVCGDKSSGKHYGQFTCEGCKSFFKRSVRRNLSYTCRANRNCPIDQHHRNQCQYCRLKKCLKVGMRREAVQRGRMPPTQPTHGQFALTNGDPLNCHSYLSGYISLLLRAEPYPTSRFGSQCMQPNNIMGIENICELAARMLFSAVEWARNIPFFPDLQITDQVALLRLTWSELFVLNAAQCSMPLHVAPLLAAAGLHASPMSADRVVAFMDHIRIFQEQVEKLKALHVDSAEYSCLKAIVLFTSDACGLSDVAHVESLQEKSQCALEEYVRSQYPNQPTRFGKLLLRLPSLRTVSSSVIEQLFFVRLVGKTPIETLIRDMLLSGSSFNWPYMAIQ
Gli-Sufu antag: Gli-Sufu pathway antagonism; Sufu-KO-LIGHT fibroblasts, Gli luciferase reporter luminescence; hit rate 0.74% among 340,000; AID 588413; inhibition, % at 5 µM;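 active = inhibition above about 55%, limit read from the data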;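 note: 0% = DMSO-treated cells and 100% = wells with medium but no cells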
Jurkat NFkB inh: inhibitors of the PMA/ionomycin-induced NF-kB reporter in Jurkat cells; PMA/ionomycin-induced NF-kB luciferase reporter, luminescence; inhibition, % at 4 µM; hit rate 0.53% among 330,000; in the data active = inhibition above about 50%
Starred values were filed as active, the others as inactive; ! = not confirmed by another sample.

O=C(COC(=O)Cc1n[nH]c(=O)c2ccccc12)Nc1ccc(Cl)cn1 was read as 697 NFkB inh 1, Cardio protect 88*, H9c2 TAG inh 9, NR2F2 inh -13, Gli-Sufu antag 4 and Jurkat NFkB inh 2.
Screening O=c1c(Br)c(Br)cnn1-c1ccccc1 returned Cardio protect -37, H9c2 TAG inh 90*, NR2F2 inh -5 and Gli-Sufu antag 1.
Screening CCOC(=O)NN=C1c2ccccc2-c2ccccc21 returned 697 NFkB inh 11, Cardio protect 9, H9c2 TAG inh 0, NR2F2 inh 8, Gli-Sufu antag 2 and Jurkat NFkB inh -2.
`N#Cc1c(-c2ccco2)cc(-c2ccccn2)nc1N` gave 697 NFkB inh -3, Cardio protect 88*, H9c2 TAG inh 10, NR2F2 inh -1, Gli-Sufu antag -2 and Jurkat NFkB inh 11.
Screening O=c1oc2ccc3ccccc3c2cc1-c1nnc(-c2ccccc2)o1 returned 697 NFkB inh -17, Cardio protect 80*, H9c2 TAG inh -11, NR2F2 inh -13, Gli-Sufu antag 0 and Jurkat NFkB inh -13.
O=C(O)COc1ccc2c3c(c(=O)oc2c1)CCCC3 was read as 697 NFkB inh -3, Cardio protect 0, H9c2 TAG inh -2, NR2F2 inh 2, Gli-Sufu antag 3 and Jurkat NFkB inh -7.
c1cc2c(cc1C1CCCCC1)c1c3n2CCCNC3CCC1 (stereo not drawn) was read as 697 NFkB inh 12, Cardio protect -29, H9c2 TAG inh 77*, NR2F2 inh -13, Gli-Sufu antag 14 and Jurkat NFkB inh 6.
CC1CCCN(C(=O)c2ccc3c(c2NCCO)C(=O)c2ccccc2C3=O)C1 (stereo not drawn) was read as 697 NFkB inh -7, Cardio protect 3, H9c2 TAG inh 90*, NR2F2 inh 22, Gli-Sufu antag 26 and Jurkat NFkB inh 4.
Screening C=CCC[C@H](Cc1ccc(F)cc1)C(=O)OC[C@@H](Cc1c[nH]c2ccccc12)NC(=O)[C@@H](CC=C)CC(=O)NCCO returned 697 NFkB inh -14, Cardio protect 68*, H9c2 TAG inh -13, NR2F2 inh 2, Gli-Sufu antag -6 and Jurkat NFkB inh -10.
Screening O=C1[C@@H](CCc2ccccc2)[C@@H]2c3ccccc3C=NN2[C@@H]2c3ccccc3C=NN12 returned NR2F2 inh -3.
For Cc1ccc(-n2c(SCc3cccc(F)c3)nc3ccccc3c2=O)cc1 the results were NR2F2 inh 0.
`CS(=O)(=O)c1sc(C#N)c2c1C(=O)CC(c1ccccc1)C2` (stereo not drawn) gave 697 NFkB inh 1, Cardio protect -19, H9c2 TAG inh 93*, NR2F2 inh -3, Gli-Sufu antag -7 and Jurkat NFkB inh 21.
For COC[C@@H]1CCCN1c1ccc2c(c1)O[C@@H]1CCN(C1)S2(=O)=O the results were NR2F2 inh -14.
Oc1ccccc1C=NN=C1c2ccccc2-c2ccccc21 was read as Cardio protect -11, H9c2 TAG inh 5, NR2F2 inh 5 and Gli-Sufu antag 29.
Cc1ccccc1CNC(=O)C1C2C=CC3(CN(Cc4ccccc4)C(=O)C13)O2 (stereo not drawn) was read as NR2F2 inh 14.
For CCOC(=O)C1CCN(C(=O)c2ccc3c(=O)n4nc(Nc5ccccc5OC)sc4nc3c2)CC1 the results were Cardio protect 71*, H9c2 TAG inh 12 and NR2F2 inh 9.
NCCN1CCN(S(=O)(=O)c2ccc3c(c2)CCN3C(=O)C2CCC2)CC1 was read as NR2F2 inh -25.
For Cc1nc(-n2[nH]c3c(c2=O)CCCC3)[nH]c(=O)c1Cc1ccccc1 the results were 697 NFkB inh -13, Cardio protect 70*, H9c2 TAG inh 2, NR2F2 inh 7, Gli-Sufu antag 46 and Jurkat NFkB inh -15.
Screening CS(=O)(=O)N[C@@H]1C[C@@H]2O[C@@H](CO)CC[C@@H]2O[C@@H]1CCc1ccc(-c2ccccc2F)cc1 returned NR2F2 inh 7.
For CCN(CC)Cc1cc(O)c(CN(CC)CC)cc1O the results were Cardio protect 55*, H9c2 TAG inh -8, NR2F2 inh 8 and Gli-Sufu antag -1.
COc1ccc(NC(=O)c2cc(-c3cc(OC)c(OC)c(OC)c3)nc3ccccc23)cc1OC was read as 697 NFkB inh 23, Cardio protect 63*, NR2F2 inh 16, Gli-Sufu antag -9 and Jurkat NFkB inh -16.
C=CCN(CC#CC1=CCCCC1)Cc1ccccc1 was read as NR2F2 inh -4.
`O=C(Nc1ccc([N+](=O)[O-])cc1)Nc1nc(-c2ccc(Cl)s2)cs1` gave Cardio protect -20, H9c2 TAG inh 20, NR2F2 inh 5 and Gli-Sufu antag 60*.
COCCCn1c(=O)/c(=C/c2ccccc2OC(F)F)s/c1=C(\C#N)C(=O)NCCOC was read as Cardio protect 6, H9c2 TAG inh -6, NR2F2 inh 3 and Gli-Sufu antag 7.
For O=C(COc1cccc2c1CCNC2=O)Nc1cccc(F)c1 the results were 697 NFkB inh 13, Cardio protect 74*, H9c2 TAG inh 14, NR2F2 inh -9, Gli-Sufu antag -9 and Jurkat NFkB inh -17.
O=[N+]([O-])c1ccc(/C=N/Nc2nc(N3CCCCC3)nc(N3CCCCC3)n2)cc1 was read as 697 NFkB inh -13, Cardio protect 1, H9c2 TAG inh 9, NR2F2 inh -12, Gli-Sufu antag 14 and Jurkat NFkB inh -15.
`Oc1ccc2ccccc2c1CN1CCCC1` gave 697 NFkB inh 25, Cardio protect -4, H9c2 TAG inh 3, NR2F2 inh -7, Gli-Sufu antag 11 and Jurkat NFkB inh -9.
Screening O=C(OCC#CCSc1nnc(-c2ccccc2)o1)c1ccc(F)cc1 returned NR2F2 inh -15.
Cc1[nH]n(C2=NCCS2)c(=O)c1N=Nc1cccc(C(F)(F)F)c1 was read as 697 NFkB inh 15, Cardio protect 62*, H9c2 TAG inh 17, NR2F2 inh 13, Gli-Sufu antag 26 and Jurkat NFkB inh 3.
Screening Nc1nonc1-n1nnc(C(=O)N/N=C/c2ccccn2)c1CNc1ccccc1 returned 697 NFkB inh 8, Cardio protect 50*, NR2F2 inh 8, Gli-Sufu antag 0 and Jurkat NFkB inh 5.
Screening COc1ccc(-n2c(O)c(/C=N/Nc3nc(C)cc(C)n3)c3ccccc3c2=O)cc1OC returned 697 NFkB inh 13, Cardio protect 62*, H9c2 TAG inh 5, NR2F2 inh 6, Gli-Sufu antag 29 and Jurkat NFkB inh 2.
Screening Cc1noc(C)c1C(=O)N1CCC(n2nnc3ncccc32)CC1 returned NR2F2 inh -9.
For O=C(NN=Cc1ccccc1O)C(=O)Nc1ccc(F)cc1 the results were NR2F2 inh -14.
CC1Cc2ccccc2N1C(=O)CSc1nc2c(c(=O)n(C)c(=O)n2C)n1Cc1ccccc1 (stereo not drawn) was read as 697 NFkB inh -3, Cardio protect 72*, NR2F2 inh 11, Gli-Sufu antag 11 and Jurkat NFkB inh 8.
`NC(=O)c1ccccc1OCC(=O)Nc1cccnc1Cl` gave 697 NFkB inh -12, Cardio protect 53*, H9c2 TAG inh 17, NR2F2 inh 10, Gli-Sufu antag -5 and Jurkat NFkB inh -10.
